# CFTR F508del cor – correctors of CFTR F508del function in bronchial epithelial cells; AID 720511; CFBE cells, YFP halide quenching; stimulated with forskolin plus potentiator P3; % fluorescence drop versus neutral controls; activity (quench increase), % at 7.58 µM; actives 0.36% (n = 350,000);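 active = mean added fluorescence quench of at least 8% versus neutral control, with both replicates also reaching 8%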;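 also: cells transiently co-express mutant CFTR-F508del with the halide-sensitive YFP; corrector assay measuring rescue of mutant channel to the surface after 24 h compound exposure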
# 697 NFkB inh – inhibitors of the PMA/ionomycin-induced NF-kB reporter in 697 B cells; 697 B-cell NF-kB luciferase reporter, 16 h; inhibition, % at 4 µM; actives 0.33% (n = 330,000); in the data active = inhibition above about 35%
# Jurkat NFkB inh – inhibitors of the PMA/ionomycin-induced NF-kB reporter in Jurkat cells | PMA/ionomycin-induced NF-kB luciferase reporter, luminescence | inhibition, % at 4 µM | actives 0.53% (n = 330,000) | AID 435003; in the data active = inhibition above about 50%
# HIF act – HIF pathway transcriptional activation; actives 0.32% (n = 300,000); activation, % at 7.5 µM (by protocol); U2OS HRE-luciferase reporter, luminescence; normalized: DMSO 0%, desferrioxamine 100%;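 active = mean activation of at least 10% of the iron chelator positive control signal, with at least half of replicates also reaching 10%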
# Jurkat NFkB conf – lowers PMA/ionomycin-induced NF-kB signal in Jurkat cells; actives 27% (n = 2,700); inhibition, % at 4 µM; shares compounds with Jurkat NFkB inh; Jurkat NF-kB luciferase, 16 h; AID 435020;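 active = inhibition reaching about 45% at 4 µM in either replicate, limit read from the data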;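 also: plate controls were PMA/ionomycin stimulated DMSO wells for no effect and unstimulated DMSO wells for full effect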
# 697 NFkB conf – lowers PMA/ionomycin-induced NF-kB signal in 697 B cells; shares compounds with 697 NFkB inh; 697 B-cell NF-kB luciferase, 16 h; inhibition, % at 4 µM; actives 35% (n = 2,000); in the data active = inhibition mostly above about 28%, no sharp cut-off; inactive = mostly below about 22%
# Numbers without * were called inactive; i = inactive; nt = not tested or not shown. Most compounds without a hit are left out; they make up all but 0.93% or so of the library.
SMILES,CFTR F508del cor,697 NFkB inh,Jurkat NFkB inh,HIF act,Jurkat NFkB conf,697 NFkB conf
O=C(Nc1nc(-c2ccc(F)c(F)c2)cs1)c1ccc(OCC2CCCO2)cc1 (stereo not drawn),nt,50*,58*,-2,63*,33*
COC(=O)CCn1nnc(-c2ccc(C(C)C)cc2)n1,nt,69*,64*,-6,61*,78*
FC(F)(F)c1nnc2c(Sc3ccccc3)nc3ccc(Cl)cc3n12,nt,67*,85*,-3,-17,14
C[C@H]1CN([C@@H](C)CO)C(=O)c2cc(C#CC3CC3)cnc2O[C@@H]1CN(C)S(=O)(=O)c1cccc(F)c1,-2,nt,nt,nt,nt,nt
CCCCCCCCCn1c2c(c(=N)c3c1CCC3)CCC2,nt,94*,91*,-2,74*,-22
Nc1c2c(nc3sc4c(c13)CCCC4)-c1ccccc1CC2,-3,-469,-236,-2,-188,-441
Cc1noc(C)c1NC(=O)N(C)C[C@H]1Oc2c(NS(=O)(=O)c3ccc(Cl)cc3)cccc2C(=O)N([C@@H](C)CO)C[C@@H]1C,1,nt,nt,nt,nt,nt
COc1cc([N+](=O)[O-])ccc1N/C=C/C(=O)c1cccs1,nt,-267,-188,-1,-72,-169
CN(C)c1cc[n+](CC(=O)c2ccc(-c3ccccc3)cc2)cc1,-4,62*,73*,0,60*,46*
CN(C)CC(=O)N1CC2(C1)[C@H](c1ccccc1)[C@H](CO)N2S(=O)(=O)c1ccccc1,1,nt,nt,nt,nt,nt
CC(C)(C)c1ccc(-c2nc3cc(N)ccc3o2)cc1,1,-237,-190,2,12,nt
C[C@H]1CN([C@@H](C)CO)S(=O)(=O)c2ccc(C3=CCCC3)cc2O[C@@H]1CN(C)C(=O)c1ccccn1,1,nt,nt,nt,nt,nt
O=C(Nc1ccccc1)c1ccc(-c2ccccc2)s1,1,9,-194,5,-66,nt
Cc1cccc(NC(=S)Nc2ccccn2)c1,0,-59,-41,3,nt,nt
Cc1ccc(C(=O)CN2C(=O)c3ccccc3S2(=O)=O)cc1,-2,73*,81*,-1,66*,51*
O=C(Nc1nc2c(s1)CCCC2)C1COc2ccccc2O1 (stereo not drawn),-1,-333,-188,-2,-77,-364
COc1ccc(CNc2ncc(-c3ccc(F)cc3)n2C)c2ccccc12,3,40*,71*,-3,50*,48*
O=C(CN1C(=O)c2ccccc2S1(=O)=O)c1ccccc1,nt,15,-2,nt,nt,nt
Cc1cc(NC(=O)COC(=O)c2c(Cl)cccc2Cl)no1,-2,-376,-69,nt,nt,-360
Nc1nc(F)nc2c1ncn2[C@@H]1O[C@H](CO)[C@@H](O)[C@H]1O,nt,75*,93*,-3,89*,92*
CC(C)COc1ccc(-c2nnc(-c3ccco3)o2)cc1,nt,-263,-132,-6,nt,-139
COc1ccccc1-c1ccccc1[C@H]1[C@@H](CO)N(C(=O)C2CC2)[C@H]1C#N,1,nt,nt,nt,nt,nt
CCCCCCn1c2c(c(=N)c3c1CCC3)CCC2,nt,104*,65*,0,69*,34*
CC(=O)N1[C@H](C(=O)N2CCc3ccccc3C2)[C@@H](CO)[C@@H]2Cn3c(ccc(-c4cccnc4)c3=O)[C@@H]21,-2,nt,nt,nt,nt,nt
O=C(Nc1ccc(N2CCCCCC2)cc1)c1ccccc1Cl,6,-104,-26,8,nt,nt
SMILES,CFTR F508del cor,697 NFkB inh,Jurkat NFkB inh,HIF act,Jurkat NFkB conf,697 NFkB conf
O=C(Cc1cccs1)Nc1nc2c(s1)CCCC2,nt,i,-152,1,-60,i
COc1c(C(=O)Nc2ccc(Br)cn2)ccc2ccccc12,3,-70,-71,1,nt,nt
O=C(NC[C@H]1CC[C@@H]2[C@@H](CN2S(=O)(=O)c2ccccc2[N+](=O)[O-])O1)c1cccnc1,-4,nt,nt,nt,nt,nt
CN=c1scc(-c2ccccc2F)n1/N=C/c1ccc[nH]1,0,36*,70*,-4,75*,42*
Cc1ccc2nc(NC(=O)CCCC(=O)O)sc2c1,-3,71*,55*,-6,69*,76*
CS(=O)(=O)N1N=C(c2ccc(Br)cc2)CC1c1ccc2c(c1)OCO2 (stereo not drawn),nt,-111,-136,4,nt,nt
C[C@@H]1CN([C@@H](C)CO)S(=O)(=O)c2ccc(C3=CCCC3)cc2O[C@H]1CN(C)CC1CCCC1,-3,nt,nt,nt,nt,nt
Cc1ccc(-c2ccc3c(c2)O[C@H](CN(C)CC2CC2)[C@H](C)CN([C@H](C)CO)S3(=O)=O)cc1,-4,nt,nt,nt,nt,nt
O=[N+]([O-])c1ccccc1COc1ccc(Cl)c2cccnc12,2,-306,-76,4,nt,-312
Cc1ccc(C)c(CN2C(=O)c3ccccc3S(=O)(=O)c3ccc(C(=O)N4CCN(C)CC4)cc32)c1,-4,0,-6,-1,nt,nt
COc1ccc(N=Cc2sc(O)c3ccccc23)cc1,nt,-299,-175,-1,17,-71
COc1ccc(-c2ccc3sc4ccccc4c(=O)c3c2)cn1,1,-301,-202,3,-127,-255
O=C(Nc1ccc(Cl)cc1Cl)c1cc2ccccc2o1,0,-221,-154,6,-123,nt
Cc1nc2ccccn2c1C(=O)/C=C/c1cccc([N+](=O)[O-])c1,-8,40*,51*,0,19,41*
CCCC(=O)Nc1ccc2c(c1)OC[C@H](C)N(Cc1nccs1)C[C@@H](C)[C@@H](OC)CN(C)C2=O,1,nt,nt,nt,nt,nt
CC(C)(C)c1ccc(C(=O)NC(=S)Nc2ccc(N3CCOCC3)cc2)cc1,nt,-334,-59,0,nt,13
CCC(=O)Nc1ccc(OCc2nc3ccccc3s2)cc1,0,-214,-150,1,-93,nt
Cc1ccc(Nc2nc(N)c3ccccc3n2)cc1Cl,-6,-321,-167,-6,-120,-372
CCCNC(=O)[C@H]1[C@H](CO)[C@H]2Cn3c(ccc(-c4ccc(F)cc4)c3=O)[C@H]2N1CC1CC1,0,nt,nt,nt,nt,nt
Cc1ccc2c(c1)sc1nc(=O)n(-c3ccc(Cl)cc3)c(=O)n12,nt,-10,-35,1,nt,nt
COc1cc(/C=C2\SC(=O)NC2=O)ccc1Oc1ccc([N+](=O)[O-])cc1[N+](=O)[O-],0,25,-4,0,nt,nt
N#Cc1c(/N=C/c2cccs2)sc2c1CCCCC2,nt,-426,-135,2,nt,-209
CCN1/C(=C/C(C)=C/c2sc3ccccc3[n+]2CC)Sc2ccccc21,-13,49*,93*,0,78*,7
O=C(NCC(c1ccco1)N1CCc2ccccc21)C(=O)Nc1ccccc1F (stereo not drawn),-1,0,-4,-1,nt,nt
CCOc1ccc(C(C)=O)cc1COC(=O)c1cccnc1SC,2,3,-3,0,nt,nt
CC(C)[C@H](N)c1nnc(SCc2ccc(Cl)cc2)o1,nt,-11,-7,0,nt,nt
CCOCCCNC(=O)c1ccc2c(c1)N=C(CC)c1cc(Br)ccc1S2,-1,-251,78*,0,55*,14
